Values joined by “and” are separate entries in the source; they are usually repeats but may differ in a detail not shown here. Equal values may be shown once. Inconclusive results are not listed. Active and inactive are the calls of the source. How the source made its calls, unless noted: active means hit-call score of the fitted dose curve at least 0.9, where 1 is the maximum; inconclusive means response in the unintended direction; inactive means score below 0.9.
target: human Retinoid X Receptor beta (RXRb), RXRB (gene 6257) (UniProt P28702); assay: ATG_RXRb_TRANS: Attagene TRANS-FACTORIAL HepG2 Assay for human Retinoid X Receptor beta (RXRb) (AID 2283013); conditions: not given
Sequence (P28702 whole entry, looked up, the tested form may be a part): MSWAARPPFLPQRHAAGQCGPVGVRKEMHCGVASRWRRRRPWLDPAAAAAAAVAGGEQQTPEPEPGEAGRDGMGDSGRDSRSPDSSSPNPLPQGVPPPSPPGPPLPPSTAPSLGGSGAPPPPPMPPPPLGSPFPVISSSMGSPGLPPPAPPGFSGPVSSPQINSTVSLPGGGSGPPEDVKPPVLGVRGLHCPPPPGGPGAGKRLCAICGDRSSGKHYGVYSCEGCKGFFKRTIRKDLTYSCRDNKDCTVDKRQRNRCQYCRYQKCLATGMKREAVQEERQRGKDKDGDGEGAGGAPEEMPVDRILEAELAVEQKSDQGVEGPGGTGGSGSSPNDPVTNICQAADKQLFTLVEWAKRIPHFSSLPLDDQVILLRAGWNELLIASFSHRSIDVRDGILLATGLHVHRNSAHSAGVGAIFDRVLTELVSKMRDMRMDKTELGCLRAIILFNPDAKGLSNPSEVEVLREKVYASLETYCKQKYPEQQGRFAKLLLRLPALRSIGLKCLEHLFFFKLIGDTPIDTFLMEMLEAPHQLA
How it was run: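 Readout is reporter transcript induction after 24 h dosing. It is measured by RT-PCR of total RNA followed by fluorescent capillary electrophoresis. HepG2 liver cells carry transfected multiple reporter units driven by an exogenous RXRb-Gal4 fusion; activity is relative to DMSO.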

Compound	outcome
CCOC(OCC)C(=O)c1ccccc1	inactive
C=Cc1ccc(O)c(OC)c1	inactive
CCCCCCCCCC=CCC1CC(=O)OC1=O (stereo not given)	inactive
CCO[Si](C)(C)OCC	inactive
C=CC(=O)OCC(CO)(COCC(COC(=O)C=C)(COC(=O)C=C)COC(=O)C=C)COC(=O)C=C	inactive
O=c1cc(-c2ccccc2)oc2ccc3ccccc3c12	inactive
CCCCCC(C)OC(=O)COc1ccc(Cl)c2cccnc12 (stereo not given)	inactive

target: human Thyroid Receptor alpha (THRa1), THRA (gene 7067) (UniProt P10827); assay: ATG_THRa1_TRANS: Attagene TRANS-FACTORIAL HepG2 Assay for human Thyroid Receptor alpha (THRa1) (AID 2283014); conditions: not given
Sequence (P10827 whole entry, looked up, the tested form may be a part): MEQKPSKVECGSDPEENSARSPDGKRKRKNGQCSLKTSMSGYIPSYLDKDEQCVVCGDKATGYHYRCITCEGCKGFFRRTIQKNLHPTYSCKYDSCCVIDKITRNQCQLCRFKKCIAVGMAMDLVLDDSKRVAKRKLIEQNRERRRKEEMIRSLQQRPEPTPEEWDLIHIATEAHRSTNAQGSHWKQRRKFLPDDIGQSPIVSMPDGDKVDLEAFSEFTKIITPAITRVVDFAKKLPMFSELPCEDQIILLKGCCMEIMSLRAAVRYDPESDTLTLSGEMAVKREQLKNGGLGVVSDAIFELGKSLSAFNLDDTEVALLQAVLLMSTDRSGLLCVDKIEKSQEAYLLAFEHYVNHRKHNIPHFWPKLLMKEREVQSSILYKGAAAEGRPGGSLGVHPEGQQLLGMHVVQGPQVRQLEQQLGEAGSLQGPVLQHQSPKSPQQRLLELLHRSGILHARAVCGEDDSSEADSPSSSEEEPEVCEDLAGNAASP
How it was run: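 Transient HepG2 transfection, NR-Gal4 chimera driving GAL4-UAS reporters; 24 h compound exposure; total RNA, oligo(dT) RT, PCR, fluorescent primer extension, capillary electrophoresis. Upward direction vs DMSO control.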

Compound	outcome	AC50
CCCCCCCCCCCCCCCC(=O)OC	inactive	
COc1ccccc1NC(=O)c1cc2ccccc2cc1O		21.7 µM (active)
Nc1cc(Cl)c(-c2cc(Cl)c(N)cc2Cl)cc1Cl	inactive	
COC(=O)CC(C(C)=O)C(=O)OC (stereo not given)	inactive	
FC1(F)C=CC(F)(F)C1(F)F	inactive	
COC(O)c1ccccc1 (stereo not given)	inactive	
CCOCCOCC	inactive	
O=C1OC2(c3ccccc31)c1cc(I)c(O)c(I)c1Oc1c2cc(I)c(O)c1I	inactive	
CCc1cccc(CC)c1NC(=O)C(=O)O	inactive	
Oc1c(Cl)cc(Cl)cc1Sc1cc(Cl)cc(Cl)c1O	inactive	
O=C(c1cc(O)c(O)c(O)c1)c1ccc(O)c(O)c1O	inactive	
NNC(=O)CCCCC(=O)NN	inactive	
CC(O)COc1ccccc1 (stereo not given)	inactive	
Cn1sccc1=O	inactive	
NC(C(F)(F)F)C(F)(F)F	inactive	

read-out: Interleukin-1 alpha (IL1a), IL1A (gene 3552); assay: BSK_BE3C_IL1a: BioMAP Diversity Plus: BE3C Assay for Interleukin-1 alpha (IL1a) Biomarker Activity (AID 2283016; active means hit-call score of the fitted dose curve at least 0.9, where 1 is the maximum; inactive means score below 0.9); conditions: primary human bronchial epithelial cells; actives raise or lower the signal
How it was run: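 IL-1a measured by ELISA after 24 h treatment of human primary bronchial epithelial cells, with gain or loss of signal fitted versus DMSO. Parallel cultures stained with SRB gauge overt cytotoxicity.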

Compound	AC50	outcome
O=C1OC2(c3ccccc31)c1cc(I)c(O)c(I)c1Oc1c2cc(I)c(O)c1I	4.58 µM (active)	
COc1cc(OC)nc(NC(=O)NS(=O)(=O)Nc2ccccc2C(=O)N(C)C)n1		inactive
Oc1c(Cl)cc(Cl)cc1Sc1cc(Cl)cc(Cl)c1O	7.68 µM (active) and 8.04 µM (active)	

read-out: Monocyte Chemoattractant Protein-1 (MCP1), CCL2 (gene 6347); assay: BSK_3C_MCP1: BioMAP Diversity Plus: 3C Assay for Monocyte Chemoattractant Protein-1 (MCP1) Biomarker Activity (AID 2283017; active means hit-call score of the fitted dose curve at least 0.9, where 1 is the maximum; inactive means score below 0.9); conditions: primary human endothelial cells (HUVEC); actives raise or lower the signal
How it was run: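 HUVEC, 3C system; 24 h chemical exposure; MCP-1 by ELISA; bidirectional curve fit vs DMSO baseline.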

Compound	outcome	AC50
O=C(c1ccccc1)c1ccccc1	inactive	
C=CC(=C)CC/C=C(\C)CCC=C(C)C	inactive	
CCCCCCCCCCCCOS(=O)(=O)O	inactive	
O=C1OC2(c3ccccc31)c1cc(I)c(O)c(I)c1Oc1c2cc(I)c(O)c1I		6.03 µM (active)
COc1cc(OC)nc(NC(=O)NS(=O)(=O)Nc2ccccc2C(=O)N(C)C)n1	inactive	
Oc1c(Cl)cc(Cl)cc1Sc1cc(Cl)cc(Cl)c1O		36.2 µM (active) and 35.9 µM (active)

read-out: Monocyte Chemoattractant Protein-1 (MCP1), CCL2 (gene 6347); assay: BSK_4H_MCP1: BioMAP Diversity Plus: 4H Assay for Monocyte Chemoattractant Protein-1 (MCP1) Biomarker Activity (AID 2283018; active means hit-call score of the fitted dose curve at least 0.9, where 1 is the maximum; inactive means score below 0.9); conditions: primary human endothelial cells (HUVEC); actives raise or lower the signal
How it was run: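 ELISA of MCP-1 (CCL2) 24 h after chemical dosing of HUVEC in the BioMAP 4H system. Gain or loss versus DMSO fitted; parallel SRB staining (560 nm) tracked overt cytotoxicity.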

Compound	outcome	AC50
O=C(c1ccccc1)c1ccccc1	inactive	
C=CC(=C)CC/C=C(\C)CCC=C(C)C	inactive	
CCCCCCCCCCCCOS(=O)(=O)O	inactive	
O=C1OC2(c3ccccc31)c1cc(I)c(O)c(I)c1Oc1c2cc(I)c(O)c1I		4.8 µM (active)
COc1cc(OC)nc(NC(=O)NS(=O)(=O)Nc2ccccc2C(=O)N(C)C)n1	inactive	
Oc1c(Cl)cc(Cl)cc1Sc1cc(Cl)cc(Cl)c1O		9.13 µM (active) and 5.86 µM (active)

read-out: Human Leukocyte Antigen - DR isotype (HLADR), HLA-DRA (gene 3122); assay: BSK_3C_HLADR: BioMAP Diversity Plus: 3C Assay for Human Leukocyte Antigen - DR isotype (HLADR) Biomarker Activity (AID 2283019; active means hit-call score of the fitted dose curve at least 0.9, where 1 is the maximum; inactive means score below 0.9;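 on outcome: ELISA of cell-surface HLA-DR on HUVEC 24 h after dosing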); conditions: primary human endothelial cells (HUVEC); actives raise or lower the signal
How it was run: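 HUVEC, 3C stimulation, 24 h post-dose; HLA-DR by ELISA; bidirectional curve fit vs DMSO baseline; gain or loss of signal scored.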

Compound	outcome	AC50
O=C(c1ccccc1)c1ccccc1	inactive	
C=CC(=C)CC/C=C(\C)CCC=C(C)C	inactive	
CCCCCCCCCCCCOS(=O)(=O)O	inactive	
O=C1OC2(c3ccccc31)c1cc(I)c(O)c(I)c1Oc1c2cc(I)c(O)c1I		6.51 µM (active)
COc1cc(OC)nc(NC(=O)NS(=O)(=O)Nc2ccccc2C(=O)N(C)C)n1	inactive	
Oc1c(Cl)cc(Cl)cc1Sc1cc(Cl)cc(Cl)c1O		15.5 µM (active) and 22.3 µM (active)

read-out: Interleukin-8 (IL8), CXCL8 (gene 3576); assay: BSK_3C_IL8: BioMAP Diversity Plus: 3C Assay for Interleukin-8 (IL8) Biomarker Activity (AID 2283020; active means hit-call score of the fitted dose curve at least 0.9, where 1 is the maximum; inactive means score below 0.9); conditions: primary human endothelial cells (HUVEC); actives raise or lower the signal
How it was run: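 IL-8 was measured by ELISA in HUVEC cultures 24 h after chemical dosing, with gain or loss of signal fitted relative to DMSO. Parallel SRB total-protein staining tracked overt cytotoxicity.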

Compound	outcome	AC50
O=C(c1ccccc1)c1ccccc1	inactive	
C=CC(=C)CC/C=C(\C)CCC=C(C)C	inactive	
CCCCCCCCCCCCOS(=O)(=O)O	inactive	
O=C1OC2(c3ccccc31)c1cc(I)c(O)c(I)c1Oc1c2cc(I)c(O)c1I	inactive	
COc1cc(OC)nc(NC(=O)NS(=O)(=O)Nc2ccccc2C(=O)N(C)C)n1	inactive	
Oc1c(Cl)cc(Cl)cc1Sc1cc(Cl)cc(Cl)c1O		36 µM (active) and 35.2 µM (active)

read-out: Monokine induced gamma interferon (MIG), CXCL9 (gene 4283); assay: BSK_3C_MIG: BioMAP Diversity Plus: 3C Assay for Monokine induced gamma interferon (MIG) Biomarker Activity (AID 2283021; active means hit-call score of the fitted dose curve at least 0.9, where 1 is the maximum; inactive means score below 0.9); conditions: primary human endothelial cells (HUVEC); actives raise or lower the signal
How it was run: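 ELISA measurement of MIG in human umbilical vein endothelial cells 24 h after treatment. Cytotoxicity tracked by SRB staining in parallel cultures; gain or loss of signal fitted relative to DMSO.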

Compound	outcome
O=C(c1ccccc1)c1ccccc1	inactive
C=CC(=C)CC/C=C(\C)CCC=C(C)C	inactive
CCCCCCCCCCCCOS(=O)(=O)O	inactive
O=C1OC2(c3ccccc31)c1cc(I)c(O)c(I)c1Oc1c2cc(I)c(O)c1I	inactive
COc1cc(OC)nc(NC(=O)NS(=O)(=O)Nc2ccccc2C(=O)N(C)C)n1	inactive

target: human Vitamin D Receptor (VDR), VDR (gene 7421) (UniProt P11473); assay: ATG_VDR_TRANS: Attagene TRANS-FACTORIAL HepG2 Assay for human Vitamin D Receptor (VDR) (AID 2283022); conditions: not given
Sequence (P11473 whole entry, looked up, the tested form may be a part): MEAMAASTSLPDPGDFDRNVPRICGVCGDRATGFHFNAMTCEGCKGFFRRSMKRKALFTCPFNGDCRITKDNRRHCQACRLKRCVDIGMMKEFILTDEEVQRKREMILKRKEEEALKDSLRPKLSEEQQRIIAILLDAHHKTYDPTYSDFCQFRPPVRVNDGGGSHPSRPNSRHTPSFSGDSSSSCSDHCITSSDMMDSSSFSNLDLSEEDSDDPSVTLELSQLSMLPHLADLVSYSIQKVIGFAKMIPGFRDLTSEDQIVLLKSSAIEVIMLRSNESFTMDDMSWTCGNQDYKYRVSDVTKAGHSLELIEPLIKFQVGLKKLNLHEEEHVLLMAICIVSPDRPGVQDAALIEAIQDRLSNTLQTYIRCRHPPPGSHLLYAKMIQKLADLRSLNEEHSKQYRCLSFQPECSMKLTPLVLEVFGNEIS
How it was run: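 RT-PCR/capillary electrophoresis read-out of reporter mRNA induction in transiently transfected HepG2; 24 h dosing; chimeric NR-Gal4 (TRANS format); gain-of-signal fit against DMSO baseline.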

Compound	outcome
O=C(c1ccccc1)c1ccccc1	inactive
CCCCCCCCCCCCCCCC(=O)OC	inactive
CC(C)c1c(C(=O)Nc2ccccc2)c(-c2ccccc2)c(-c2ccc(F)cc2)n1CC[C@@H](O)C[C@@H](O)CC(=O)O	inactive
OCC1CCC(CO)CC1 (stereo not given)	inactive
CCCCCCCC(OC)OC	inactive
Nc1cc(Cl)c(-c2cc(Cl)c(N)cc2Cl)cc1Cl	inactive
COC(=O)CC(C(C)=O)C(=O)OC (stereo not given)	inactive
O=C(O)CN(CCCN(CC(=O)O)CC(=O)O)CC(=O)O	inactive
CCOC(OCC)C(=O)c1ccccc1	inactive
COC(O)c1ccccc1 (stereo not given)	inactive
CCOCCOCC	inactive
O=C1OC2(c3ccccc31)c1cc(I)c(O)c(I)c1Oc1c2cc(I)c(O)c1I	inactive
C=Cc1ccc(O)c(OC)c1	inactive
CCCCCCCCCC=CCC1CC(=O)OC1=O (stereo not given)	inactive
CCc1cccc(CC)c1NC(=O)C(=O)O	inactive
C=C(c1ccc(C(=O)O)cc1)c1cc2c(cc1C)C(C)(C)CCC2(C)C	inactive

Compound	outcome
CCO[Si](C)(C)OCC	inactive
C=CC(=O)OCC(CO)(COCC(COC(=O)C=C)(COC(=O)C=C)COC(=O)C=C)COC(=O)C=C	inactive
FC(F)(F)C1(F)C(F)(F)C(F)(F)C(F)(F)C(F)(C(F)(F)F)C1(F)F (stereo not given)	inactive
CCO[Si](CCC1CCC2OC2C1)(OCC)OCC (stereo not given)	inactive
COC(=O)C(F)(F)C(F)(F)C(F)(F)C(F)(F)C(F)(F)F	inactive
Oc1c(Cl)cc(Cl)cc1Sc1cc(Cl)cc(Cl)c1O	inactive
O=C(c1cc(O)c(O)c(O)c1)c1ccc(O)c(O)c1O	inactive
O=c1cc(-c2ccccc2)oc2ccc3ccccc3c12	inactive
CCOC(=O)c1nc(C(Cl)(Cl)Cl)n(-c2ccc(Cl)cc2Cl)n1	inactive
COc1ccc(C#N)cc1	inactive
NNC(=O)CCCCC(=O)NN	inactive
Cn1sccc1=O	inactive
NC(C(F)(F)F)C(F)(F)F	inactive
CCCCCC(C)OC(=O)COc1ccc(Cl)c2cccnc12 (stereo not given)	inactive
CCCC=O	inactive

From PubChem BioAssay (EPA / NIEHS)
